The panel holds about 79,000 compounds, 15% with a hit somewhere; the sample as a whole holds those more often. Activity calls are given as the source filed them. Rule as the data show it: active = growth inhibition above about 70%; inactive = the rest.
Key:
[1] = NCI Yeast Anticancer Drug Screen. Data for the rad52 strain (AID 147);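 also: 0% = growth of vehicle-treated control cultures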; settings: S. cerevisiae rad52 mutant growth inhibition, active compounds read high
Outline: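 Genetically altered yeast (DNA damage repair defect) treated with compound; inhibition calculated relative to vehicle.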

[2] = NCI Yeast Anticancer Drug Screen. Data for the wt1 strain (AID 149);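 also: 0% = growth of vehicle-treated wt1 cultures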; settings: S. cerevisiae wt1 strain (SPY 50644) growth inhibition, active compounds read high
Outline: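 Vehicle-normalised growth inhibition; strain wt1; compound exposure.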

[3] = NCI Yeast Anticancer Drug Screen. Data for the rad50EPP+ strain (AID 151);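 also: 0% = growth of vehicle-treated control cultures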; settings: S. cerevisiae rad50 mutant strain, active compounds read high
Outline: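 Strain rad50EPP+; compound exposure; % growth inhibition vs vehicle.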

[4] = NCI Yeast Anticancer Drug Screen. Data for the mgt1 strain (AID 153); settings: S. cerevisiae mgt1 mutant growth inhibition, active compounds read high
Outline: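 Read-out: yeast growth inhibition vs vehicle control. Strain mgt1, drawn from a panel altered in DNA damage repair or cell cycle control.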

[5] = NCI Yeast Anticancer Drug Screen. Data for the rad50 strain (AID 155);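 also: 0% = growth of vehicle-only cultures of the same strain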; settings: S. cerevisiae rad50 strain growth inhibition, active compounds read high
Outline: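 A DNA repair-deficient yeast mutant serves as the test organism; compound-induced growth inhibition is calculated against vehicle-treated cells.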

[6] = NCI Yeast Anticancer Drug Screen. Data for the mec2-1 strain (AID 157); settings: S. cerevisiae mec2-1 strain, active compounds read high
Outline: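 Cells of the genetically defined mec2-1 yeast strain are incubated with test compound. Inhibition of growth is calculated against vehicle-treated controls.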

[7] = NCI Yeast Anticancer Drug Screen. Data for the rad14 strain (AID 159);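 also: 0% = growth of vehicle-treated control cultures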; settings: S. cerevisiae rad14 strain growth inhibition, active compounds read high
Outline: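 Vehicle-treated cultures served as the baseline for growth inhibition of a DNA repair-mutant yeast strain exposed to each compound.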

[8] = NCI Yeast Anticancer Drug Screen. Data for the sgs1 mgt1 strain (AID 161);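 also: 0% = growth of cultures given vehicle only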; settings: S. cerevisiae sgs1 mgt1 strain, active compounds read high
Outline: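 Mutant yeast exposed to compound; growth scored against vehicle-only wells.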

[9] = NCI Yeast Anticancer Drug Screen. Data for the CLN2oe strain (AID 163);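 also: 0% = growth of vehicle-only control cultures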; settings: S. cerevisiae CLN2oe strain, active compounds read high
Outline: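 Strain altered in cell-cycle control, incubated with compound; growth compared to solvent-treated controls.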

[10] = NCI Yeast Anticancer Drug Screen. Data for the cln2 rad14 strain (AID 165);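 also: 0% = growth equal to vehicle treated cultures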; settings: S. cerevisiae cln2 rad14 strain, active compounds read high
Outline: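 The screen exposed genetically defined yeast (cln2 rad14) to test compounds and scored growth inhibition relative to vehicle-treated controls.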

[11] = NCI Yeast Anticancer Drug Screen. Data for the bub3 strain (AID 167); settings: S. cerevisiae bub3 mutant strain, active compounds read high
Outline: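 Inhibition values come from growth of compound-treated mutant yeast normalised to vehicle-treated controls.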

[12] = NCI Yeast Anticancer Drug Screen. Data for the wt2 strain (AID 169);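 also: 0% = growth of vehicle-treated yeast cultures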; settings: S. cerevisiae wt2 strain growth inhibition, active compounds read high
Outline: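 Steps: yeast strain treated with compound; growth recorded; inhibition calculated relative to cultures given vehicle alone.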

[13] = NCI Yeast Anticancer Drug Screen. Data for the mlh1 strain (AID 171);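 also: 0% = growth of vehicle-treated control cultures of the same strain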; settings: S. cerevisiae mlh1 strain growth inhibition, active compounds read high
Outline: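 Yeast screen: mutant strain plus compound, growth scored against vehicle control wells.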

[14] = NCI Yeast Anticancer Drug Screen. Data for the sgs1 strain (AID 173);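 also: 0% = growth of vehicle-only control cultures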; settings: S. cerevisiae sgs1 mutant, active compounds read high
Outline: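 Inhibition of yeast growth served as the measure. The mutant strain was treated with each compound, and growth was normalised to cultures receiving vehicle alone.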

[15] = NCI Yeast Anticancer Drug Screen. Data for the mlh1 rad18 strain (AID 175); settings: S. cerevisiae mlh1 rad18 strain growth inhibition, active compounds read high
Outline: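 Compound-treated yeast growth, normalised to vehicle controls. Strain bears defined DNA repair mutations.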

[16] = NCI Yeast Anticancer Drug Screen. Data for the rad18 strain (AID 177); settings: S. cerevisiae rad18 mutant growth inhibition, active compounds read high
Outline: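 Inhibition values reflect reduced yeast growth compared with vehicle-treated controls, using a strain engineered with a DNA damage repair defect.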

[17] = at 5.0 µM (retest, dose inferred, filed as 0.5)
[18] = at 50.0 µM (retest, dose inferred, filed as 5.0)

Measured: growth inhibition

C=COC(=O)N[C@H]1CCc2cc(OC)c(OC)c(OC)c2-c2ccc(SC)c(=O)cc21
active: [1]; at 100.0 µM 75% | [5]; at 100.0 µM 88% | [6]; at 100.0 µM 73% | [7]; at 100.0 µM 93% | [9]; at 100.0 µM 80% | [12]; at 100.0 µM 76% | [13]; at 100.0 µM 84% | [14]; at 100.0 µM 73% | [16]; at 100.0 µM 75%
inactive: [1]; at 1.2 µM -2% | [1]; at 3.7 µM 1% | [1]; at 11.0 µM 6% | [1]; at 33.0 µM 14% | [2]; at 1.2 µM -2% | [2]; at 3.7 µM -2% | [2]; at 11.0 µM -3% | [2]; at 33.0 µM -2% | [2]; at 100.0 µM 18% | [3]; at 1.2 µM -8% | [3]; at 3.7 µM -2% | [3]; at 11.0 µM -3% | [3]; at 33.0 µM -6% | [3]; at 100.0 µM -2% | [4]; at 1.2 µM -5% | [4]; at 3.7 µM -8% | [4]; at 11.0 µM -4% | [4]; at 33.0 µM 13% | [4]; at 100.0 µM 64% | [5]; at 1.2 µM 1% | [5]; at 3.7 µM 4% | [5]; [17] -6% | [5]; at 11.0 µM 10% | [5]; at 33.0 µM 20% | [5]; [18] 34% | [5]; at 50.0 µM 38.5% | [6]; at 1.2 µM -5% | [6]; at 3.7 µM -4% | [6]; [17] -9% | [6]; at 11.0 µM -5% | [6]; at 33.0 µM 2% | [6]; [18] 41% | [6]; at 50.0 µM 30.9% | [7]; at 1.2 µM -1% | [7]; at 3.7 µM -1% | [7]; at 11.0 µM 6% | [7]; at 33.0 µM 19% | [8]; [17] -9% | [8]; [18] 42% | [8]; at 50.0 µM 38% | [9]; at 1.2 µM -4% | [9]; at 3.7 µM -2% | [9]; at 11.0 µM -12% | [9]; at 33.0 µM -10% | [10]; [17] 3% | [10]; [18] 6% | [10]; at 50.0 µM 20.4% | [11]; at 1.2 µM -3% | [11]; at 3.7 µM -6% | [11]; [17] -3% | [11]; at 11.0 µM -6% | [11]; at 33.0 µM 4% | [11]; [18] 67% | [11]; at 50.0 µM 34.2% | [11]; at 100.0 µM 58% | [12]; at 1.2 µM -3% | [12]; at 3.7 µM -4% | [12]; at 11.0 µM -3% | [12]; at 33.0 µM 1% | [13]; at 1.2 µM 1% | [13]; at 3.7 µM -1% | [13]; at 11.0 µM 0% | [13]; at 33.0 µM 12% | [14]; at 1.2 µM -2% | [14]; at 3.7 µM -3% | [14]; at 11.0 µM 1% | [14]; at 33.0 µM 14% | [15]; [17] -8% | [15]; [18] 30% | [15]; at 50.0 µM 29.1% | [16]; at 1.2 µM -2% | [16]; at 3.7 µM 0% | [16]; at 11.0 µM 3% | [16]; at 33.0 µM 13%

CCCCS(=O)(=O)Nc1ccc(Nc2c3ccccc3nc3ccccc23)c(OC)c1
inactive: [1]; at 1.2 µM 54% | [2]; at 1.2 µM -38% | [2]; at 3.7 µM -34% | [2]; at 11.0 µM -36% | [2]; at 33.0 µM 44% | [3]; at 1.2 µM -20% | [3]; at 3.7 µM -11% | [3]; at 11.0 µM 10% | [3]; at 33.0 µM 53% | [4]; at 1.2 µM -49% | [4]; at 3.7 µM -46% | [4]; at 11.0 µM -33% | [4]; at 33.0 µM 64% | [5]; at 1.2 µM 39% | [5]; at 50.0 µM 45% | [6]; at 1.2 µM -29% | [6]; at 3.7 µM -9% | [6]; [17] 15% | [6]; at 11.0 µM 37% | [6]; at 50.0 µM 47.5% | [7]; at 1.2 µM -31% | [7]; at 3.7 µM -25% | [7]; at 11.0 µM -9% | [8]; [17] 44% | [9]; at 1.2 µM 10% | [9]; at 3.7 µM 3% | [9]; at 11.0 µM 6% | [10]; [17] 25% | [11]; at 1.2 µM -53% | [11]; at 3.7 µM -63% | [11]; [17] 43% | [11]; at 11.0 µM -35% | [11]; at 33.0 µM 60% | [12]; at 1.2 µM -13% | [12]; at 3.7 µM -22% | [12]; at 11.0 µM -13% | [12]; at 33.0 µM 41% | [13]; at 1.2 µM -58% | [13]; at 3.7 µM -43% | [13]; at 11.0 µM -29% | [14]; at 1.2 µM 1% | [14]; at 3.7 µM 3% | [14]; at 11.0 µM 20% | [16]; at 1.2 µM -14% | [16]; at 3.7 µM -15% | [16]; at 11.0 µM 0%
active: [1]; at 3.7 µM 80% | [1]; at 11.0 µM 90% | [1]; at 33.0 µM 93% | [1]; at 100.0 µM 96% | [2]; at 100.0 µM 96% | [3]; at 100.0 µM 81% | [4]; at 100.0 µM 96% | [5]; at 3.7 µM 78% | [5]; [17] 86% | [5]; at 11.0 µM 89% | [5]; at 33.0 µM 94% | [5]; [18] 98% | [5]; at 100.0 µM 96% | [6]; at 33.0 µM 91% | [6]; [18] 98% | [6]; at 100.0 µM 98% | [7]; at 33.0 µM 79% | [7]; at 100.0 µM 96% | [8]; [18] 99% | [8]; at 50.0 µM 84% | [9]; at 33.0 µM 72% | [9]; at 100.0 µM 91% | [10]; [18] 95% | [10]; at 50.0 µM 77% | [11]; [18] 96% | [11]; at 50.0 µM 76.9% | [11]; at 100.0 µM 96% | [12]; at 100.0 µM 93% | [13]; at 33.0 µM 73% | [13]; at 100.0 µM 97% | [14]; at 33.0 µM 79% | [14]; at 100.0 µM 97% | [15]; [17] 78% | [15]; [18] 97% | [15]; at 50.0 µM 84% | [16]; at 33.0 µM 78% | [16]; at 100.0 µM 96%

— PubChem BioAssay (NCI)
